Screens deposited in PubChem by National Center for Advancing Translational Sciences (NCATS).
Shown are actives, neighbours in structure and some others; about 2.4% of the full set was active somewhere.
D2 PAM-1 = potentiates the human D2 dopamine receptor allosterically; P14416; AID 624464; DiscoveRx D2 beta-arrestin cells, luminescence, 90 min; 100% = 57 uM dopamine signal; 0.23% of 360,000 active; potentiation, % (test concentration not listed); in the data active means potentiation above about 50%
Target sequence (P14416 whole entry, looked up): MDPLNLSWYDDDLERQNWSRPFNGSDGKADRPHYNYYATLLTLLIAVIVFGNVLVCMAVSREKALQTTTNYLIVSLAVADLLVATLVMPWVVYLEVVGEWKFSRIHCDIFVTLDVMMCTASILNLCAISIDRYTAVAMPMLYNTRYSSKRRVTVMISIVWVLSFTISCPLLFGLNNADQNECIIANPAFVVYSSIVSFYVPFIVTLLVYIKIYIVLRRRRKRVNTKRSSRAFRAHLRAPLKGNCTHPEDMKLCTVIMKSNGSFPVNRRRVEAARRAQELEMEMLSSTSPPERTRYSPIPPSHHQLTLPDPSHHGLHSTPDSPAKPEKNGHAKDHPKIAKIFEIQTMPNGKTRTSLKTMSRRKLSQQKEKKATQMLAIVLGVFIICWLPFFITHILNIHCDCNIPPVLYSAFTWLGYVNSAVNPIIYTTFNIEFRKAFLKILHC
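D2 cells co-treated with compound plus 50 nM dopamine (EC20) for 90 min at 37 deg C to detect potentiation. Beta-arrestin recruitment was read as enzyme-fragment luminescence after 1 h at ambient temperature. Full response was set by 57 uM dopamine.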
D2 ag-1 = activates the human D2 dopamine receptor. activation, % (no concentration beside the values). DiscoveRx PathHunter D2 beta-arrestin, luminescence, 90 min; 100% = 57 uM dopamine signal. 0.084% of 360,000 active. P14416; in the data active means activation above about 40%
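DiscoveRx PathHunter D2 beta-arrestin cells (2,100/well) attached overnight, then compound-stimulated 90 min at 37 C in HBSS/10 mM HEPES/0.1% Tween-20 buffer; beta-galactosidase complementation read by luminescence after 1 h at ambient temperature. Dopamine 57 uM final (EC100) as control.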
D2 antag = antagonizes the human D2 dopamine receptor. HEK293 TREx D2 cells, calcium flux, dopamine EC80. inhibition, % at 10 µM. 2% of 340,000 active. AID 485344; in the data active means inhibition above about 30%; inactive means below that, where a call was filed
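Dopamine at EC80 is the agonist stimulus; test compounds precede it by 180 s. Calcium flux read kinetically in a force-coupled, inducible HEK293 T-REx D2 cell line.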
D2 PAM-2 = D2 dopamine receptor (human) potentiation; HEK293 T-REx D2, calcium flux, EC20 dopamine potentiation; AID 485347; 0.34% of 340,000 active; potentiation, % at 10 µM;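 active means potentiation over 3 SD above the plate norm, cut at about 30% in these data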
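Tetracycline-induced HEK293 T-REx cells force-coupled to calcium signalling expressed D2; compounds were pin-added after a 10 s baseline, read kinetically 180 s, then an EC20 dopamine challenge followed with a further 180 s calcium read.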
D2 ag-2 = agonists of human D2 dopamine receptor. HEK293 T-REx D2 cells, calcium flux agonist mode. activation, % at 2 µM. 0.53% of 340,000 active. AID 485358;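 active means activation over 3 SD above normal in the single-dose calcium agonist read, cut at about 30% in these data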
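In this primary screen, compounds producing a positive calcium signal within 180 s of addition to tetracycline-induced, force-coupled HEK293 Trex D2 cells are flagged; cells are dye-loaded with a no-wash calcium kit beforehand.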
A number is an active result.

Oc1ccc2ccccc2c1C=Nc1cc(C(F)(F)F)ccc1N1CCCC1 was read as D2 PAM-1 55, D2 ag-1 inactive, D2 antag inactive, D2 PAM-2 inactive and D2 ag-2 inactive.
Screening CC(=O)NC1CC2CCCC(C1)N2Cc1ccc(C)cc1 (stereo unspecified) returned D2 PAM-1 inactive, D2 ag-1 inactive, D2 antag 54, D2 PAM-2 inactive and D2 ag-2 inactive.
`CN(CCOc1ccccc1)Cc1ccccc1` gave D2 PAM-1 inactive and D2 ag-1 inactive.
For CCOC(=O)c1ccc(N2C(=O)Cc3ccccc3C2=O)cc1 the results were D2 PAM-1 inactive, D2 ag-1 inactive, D2 antag inactive, D2 PAM-2 inactive and D2 ag-2 inactive.
`COc1cc(C(=O)O/N=C(\N)c2ccncc2)cc(OC)c1OC` gave D2 PAM-1 84.0, D2 ag-1 inactive, D2 antag inactive, D2 PAM-2 inactive and D2 ag-2 inactive.
CCCc1cc(C(=O)Nc2cccc(Cl)c2)no1 was read as D2 PAM-1 inactive, D2 ag-1 inactive, D2 antag 33.1, D2 PAM-2 inactive and D2 ag-2 inactive.
For CC(=O)N1c2ccc(S(=O)(=O)N3CCC(C(=O)Nc4cccc(Cl)c4)CC3)cc2CC1C (stereo unspecified) the results were D2 PAM-1 inactive, D2 ag-1 inactive, D2 antag 41, D2 PAM-2 inactive and D2 ag-2 inactive.
For COc1ccc(-n2c(=O)c3sc4ccccc4c3n(CC(=O)NCc3ccccc3)c2=O)cc1 the results were D2 PAM-2 inactive.
Screening COc1ccc(C(=O)OCC(=O)N2CCN(S(=O)(=O)c3ccc(C)cc3)CC2)cc1[N+](=O)[O-] returned D2 PAM-1 inactive and D2 ag-1 inactive.
For Nc1nc(NCc2ccco2)nc(N2CCN(Cc3ccccc3)CC2)c1[N+](=O)[O-] the results were D2 PAM-1 inactive, D2 ag-1 inactive, D2 antag 88.8, D2 PAM-2 inactive and D2 ag-2 inactive.
Cc1nc2ccccc2n1/N=C/c1ccc([N+](=O)[O-])s1 was read as D2 PAM-1 inactive, D2 ag-1 inactive, D2 antag inactive, D2 PAM-2 inactive and D2 ag-2 inactive.
O=C(O)Cc1sc(Nc2ccccc2)nc1-c1ccccc1 was read as D2 PAM-2 inactive and D2 ag-2 inactive.
Screening Cc1ccc(C)c(CN2CCC(CNC(=O)Nc3ccc(C)c(C)c3)CC2)c1 returned D2 PAM-1 inactive, D2 ag-1 inactive, D2 antag inactive, D2 PAM-2 inactive and D2 ag-2 inactive.
Screening O=C1c2cccnc2-c2ncccc21 returned D2 PAM-1 inactive and D2 ag-1 inactive.
Screening Cc1ccc(C(=O)Nc2ccc3oc(-c4ccc(C(C)(C)C)cc4)nc3c2)cc1 returned D2 PAM-2 inactive and D2 ag-2 inactive.
`c1ccc(N2CCN(Cc3ccc4c(c3)OCO4)CC2)nc1` gave D2 PAM-1 91 and D2 ag-1 65.
COc1ccc2c(C)c(CC(=O)NCc3ccccc3Cl)c(=O)oc2c1OC was read as D2 PAM-2 inactive and D2 ag-2 inactive.
COc1ccc(S(=O)(=O)O/N=C2\CCSc3ccc(C)cc32)cc1 was read as D2 PAM-1 72, D2 ag-1 inactive, D2 antag inactive, D2 PAM-2 inactive and D2 ag-2 inactive.
`CCOC(=O)c1c(NC(=O)C[n+]2ccccc2)sc2c1CCCC2` gave D2 PAM-1 inactive, D2 ag-1 inactive, D2 antag 45.8, D2 PAM-2 inactive and D2 ag-2 inactive.
`O=C(CCCN1C(=O)/C(=C/c2ccccc2OC(F)F)SC1=S)Nc1cccnc1` gave D2 PAM-1 inactive and D2 ag-1 inactive.
O=C(NCC(=O)N1CCN(S(=O)(=O)c2ccccc2)CC1)c1ccc(Br)o1 was read as D2 PAM-1 inactive and D2 ag-1 inactive.
For Cc1cccnc1NC(=O)c1ccc(Cl)c(S(=O)(=O)N2CCCCCC2)c1 the results were D2 PAM-1 inactive, D2 ag-1 inactive, D2 antag 56, D2 PAM-2 inactive and D2 ag-2 inactive.
Screening Cc1cc(C)c(C#N)c(N2CCN(CCOc3ccc(Cl)cc3)CC2)n1 returned D2 PAM-1 inactive, D2 ag-1 inactive, D2 antag 121, D2 PAM-2 inactive and D2 ag-2 inactive.
`O=C1CC(N2CCC(C(=O)N3CCCCC3)CC2)C(=O)N1` (stereo unspecified) gave D2 PAM-1 inactive, D2 ag-1 inactive, D2 antag 37.9 and D2 ag-2 inactive.
CC12CN3CC(c4ccccc4)(CN(C1)C3c1ccc(O)cc1)C2=O (stereo unspecified) was read as D2 PAM-2 inactive and D2 ag-2 inactive.
For COCCn1nnnc1C(c1cc2cccc(C)c2[nH]c1=O)N1CCN(c2ccccc2F)CC1 (stereo unspecified) the results were D2 PAM-1 inactive, D2 ag-1 inactive, D2 antag 34, D2 PAM-2 inactive and D2 ag-2 inactive.
Screening O=C(NCc1ccc(F)cc1)c1cc2cccc3c2n1CCS3 returned D2 PAM-2 inactive and D2 ag-2 inactive.
Screening COc1cc(C(CC(=O)N2CCCC2)c2c(OC)cc(OC)c3ccc(=O)oc23)cc(OC)c1OC (stereo unspecified) returned D2 PAM-1 inactive, D2 ag-1 inactive, D2 antag inactive, D2 PAM-2 inactive and D2 ag-2 inactive.
For CCCCN(CC(O)COc1cccc(C)c1)CC(O)COc1cccc(C)c1 (stereo unspecified) the results were D2 PAM-1 inactive, D2 ag-1 inactive, D2 antag inactive, D2 PAM-2 inactive and D2 ag-2 inactive.
Screening CC(=O)N(Cc1c(C#N)c2ccccc2n1C)c1ccccc1 returned D2 PAM-1 inactive, D2 ag-1 inactive, D2 antag inactive, D2 PAM-2 inactive and D2 ag-2 inactive.
`CCCc1cc(=O)n2nc(N3CCC(C(=O)NCc4ccc(C)o4)CC3)sc2n1` gave D2 PAM-1 inactive, D2 ag-1 inactive, D2 antag inactive, D2 PAM-2 inactive and D2 ag-2 inactive.
Screening COc1ccc(CNC(=O)Nc2cccc(C(F)(F)F)c2)cc1OC returned D2 PAM-1 inactive, D2 ag-1 inactive, D2 antag 45.8, D2 PAM-2 inactive and D2 ag-2 inactive.
Screening Cc1ccccc1NS(=O)(=O)c1ccc2[nH]cc(C(=O)NC(C)c3ccccc3)c(=O)c2c1 (stereo unspecified) returned D2 PAM-2 inactive and D2 ag-2 inactive.
